High-throughput results: PubChem, National Center for Advancing Translational Sciences (NCATS)
NTMT1 inh: Primary qHTS for Inhibitors of N-terminal methyltransferase 1 (NTMT1): MTaseGlo Assay | N-terminal Xaa-Pro-Lys N-methyltransferase 1 (Homo sapiens), Q9BV86 | NTMT1 MTase-Glo SAH luminescence, purified enzyme | Potency, µM (top dose mostly 114 µM), most hits filed as inhibitors | 59,000 tested, 2.5% active; also: nearly all actives have a fitted effect of over 65% in size
FH mod: Identification of activators of human fumarate hydratase by quantitative high-throughput screening; 54,000 tested, 0.22% active; Potency, µM (titrated, usually from 79.9 µM), hits mostly inhibitors; FH coupled MDH/diaphorase resazurin fluorescence, 15 min; AID 1347055, 2019; also: the screen sought activators but most active calls are inhibition curves; nearly all actives have a fitted effect of over 45% in size
Target sequence (P07954 whole entry, looked up): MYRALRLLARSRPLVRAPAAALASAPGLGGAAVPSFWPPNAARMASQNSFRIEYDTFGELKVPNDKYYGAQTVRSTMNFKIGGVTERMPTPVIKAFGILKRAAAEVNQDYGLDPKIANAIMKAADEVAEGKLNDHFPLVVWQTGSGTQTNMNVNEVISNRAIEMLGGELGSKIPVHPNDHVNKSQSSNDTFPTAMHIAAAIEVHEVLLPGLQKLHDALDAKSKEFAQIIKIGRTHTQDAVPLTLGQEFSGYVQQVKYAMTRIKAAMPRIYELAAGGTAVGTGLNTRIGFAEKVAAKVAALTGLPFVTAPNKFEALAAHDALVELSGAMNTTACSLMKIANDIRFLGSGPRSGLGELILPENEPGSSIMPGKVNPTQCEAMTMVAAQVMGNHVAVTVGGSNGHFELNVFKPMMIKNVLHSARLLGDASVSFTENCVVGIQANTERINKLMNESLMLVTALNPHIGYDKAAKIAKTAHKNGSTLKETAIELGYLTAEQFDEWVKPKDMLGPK
DYRK1A inh-1: Assay for Inhibitors of Dual-Specificity Tyrosine-(Y)-Phosphorylation Regulated Kinase 1A (Kinase-Glo assay). shares compounds with NTMT1 inh. recombinant DYRK1A, Kinase-Glo ATP depletion luminescence. Potency, µM (doses to about 76.9 µM), usual class: inhibitors. 100 tested, 80% active
CLK4 inh-1: Confirmation Assay for Inhibitors of CDC-like Kinase 4 (Kinase-Glo Assay): SAR round 2; Potency, µM (doses to about 76.9 µM), hits mostly inhibitors; recombinant Clk4, Kinase-Glo ATP luminescence, 4.5 h; shares compounds with NTMT1 inh; 90 tested, 90% active
CLK4 inh-2: Kinase Inhibition Study on Inhibitors of CDC-like Kinase 4 (Reaction Biology data): SAR round 2; Reaction Biology kinase assay, 10 uM ATP; AID 504421, 2011; Potency, µM, hits mostly inhibitors; 65 tested, 100% active; shares compounds with NTMT1 inh; calls by dose curve
DYRK1A inh-2: Kinase Inhibition Study on Inhibitors of Dyrk1a (Reaction Biology data). shares compounds with NTMT1 inh. Reaction Biology kinase assay, 10 uM ATP. Potency, µM, actives largely listed as inhibitors. 65 tested, 90% active. AID 504424, 2011;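 active = compounds that showed inhibition of Dyrk1a and received a fitted potency; inactive = compounds that showed no inhibition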
CLK2 RBC: Kinase Inhibition Study on Inhibitors of CDC-like Kinase 2 (Reaction Biology data); Potency, µM, usual class: inhibitors; shares compounds with NTMT1 inh; AID 504427, 2011; 65 tested, 90% active; Reaction Biology kinase assay, 10 uM ATP;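 active = compound that inhibits Clk2 kinase in the dose series, with an IC50 potency reported; inactive = no inhibition seen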
CLK3 inh: Kinase Inhibition Study on Inhibitors of CDC-like Kinase 3 (Reaction Biology data) | AID 504428, 2011 | shares compounds with NTMT1 inh | Potency, µM, most hits filed as inhibitors | 65 tested, 40% active | recombinant CLK3 kinase assay, 10 uM ATP;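 active = compounds that inhibited Clk3 enough in the ten-dose series to give a half-maximal potency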
DYRK1B RBC: Kinase Inhibition Study on Inhibitors of Dyrk1b (Reaction Biology data); shares compounds with NTMT1 inh; 65 tested, 80% active; Potency, µM, actives largely listed as inhibitors; Recombinant Dyrk1b kinase assay, 10 uM ATP; AID 504429, 2011;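 active = compounds whose dose response shows an inhibitor phenotype against the kinase Dyrk1b; inactive = compounds showing no inhibitor phenotype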
CLK1 RBC: Kinase Inhibition Study on Inhibitors of CDC-like Kinase 1 (Reaction Biology data). shares compounds with NTMT1 inh. recombinant Clk1 kinase assay, 10 uM ATP. 65 tested, 90% active. Potency, µM, usual class: inhibitors;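 active = compounds that block the splicing kinase Clk1 enough to give a fitted half-inhibition concentration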
Sfp PPTase inh: qHTS Assay for Inhibitos of Bacillus subtilis Sfp phosphopantetheinyl transferase (PPTase): Chemistry Optimization Followup | shares compounds with NTMT1 inh | purified Sfp PPTase enzyme activity, qHTS | Potency, µM (top dose mostly 114 µM), most hits filed as inhibitors | 230 tested, 78% active | AID 540350, 2011
HM489 growth: qHTS for Inhibitos of Bacillus subtilis Sfp phosphopantetheinyl transferase (PPTase): Chemistry Optimization Followup in B. Subtilis HM489 | shares compounds with NTMT1 inh | B. subtilis HM489 (acpS-) growth, BacTiter-Glo, 5 h | Potency, µM (highest dose often 114 µM), usual class: inhibitors | 220 tested, 50% active
Sfp PPTase gel: Gel-Based Assay for Inhibitos of Bacillus subtilis Sfp phosphopantetheinyl transferase (PPTase): Chemistry Optimization Followup | shares compounds with NTMT1 inh | purified Sfp PPTase, gel-based product detection | Potency, µM (doses to about 250 µM), most hits filed as inhibitors | 220 tested, 54% active
Sfp inh gel: qHTS Assay for Inhibitors of Bacillus subtilis Sfp phosphopantetheinyl transferase (PPTase): Gel Based Assay. shares compounds with NTMT1 inh. purified Sfp PPTase, gel-based product detection. Potency, µM (titrated, usually from 250 µM), actives largely listed as inhibitors. 45 tested, 90% active. AID 602362, 2012
Sfp inh SAR2: qHTS Assay for Inhibitors of Bacillus subtilis Sfp phosphopantetheinyl transferase (PPTase): SAR Round 2; AID 602370, 2012; shares compounds with NTMT1 inh; Potency, µM (top dose mostly 57.1 µM), actives largely listed as inhibitors; 230 tested, 87% active; purified Sfp enzyme, PPTase activity, qHTS
hGST ctr: qHTS Assay for Inhibitors of Bacillus subtilis Sfp phosphopantetheinyl transferase (PPTase): SAR in hGST A1-1. shares compounds with NTMT1 inh. hGST A1-1 enzyme activity counter-screen, qHTS. Potency, µM (titrated, usually from 114 µM), most hits filed as inhibitors. 55 tested, under 10 active
HSD17B4 counter: Extended Characterization of HPGD Inhibitors: Counterscreen Against HSD17b4; shares compounds with NTMT1 inh; Potency, µM (doses to about 57.1 µM), hits mostly inhibitors; purified HSD17B4, estradiol/NAD+, NADH fluorescence; AID 743187, 2013; 230 tested, 10% active
ALDH1A1 counter: Extended Characterization of HPGD Inhibitors: Counterscreen Against ALDH1A1 | recombinant ALDH1A1, NADH fluorescence, propionaldehyde/NAD+ | 230 tested, 93% active | AID 743195, 2013 | Potency, µM (series often up to 57.1 µM), actives largely listed as inhibitors | shares compounds with NTMT1 inh
NNMT counter: Counterscreen qHTS for Inhibitors of N-terminal methyltransferase 1 (NTMT1): NNMT MTaseGlo assay; shares compounds with NTMT1 inh; NNMT MTase-Glo luminescence, SAH detection; Potency, µM (highest dose often 57.1 µM), hits mostly inhibitors; 120 tested, 10% active
A number is an active result; . = inactive; ? = inconclusive; / = no result shown. Compounds with a hit are over-represented: about 3.7% of the library has one in this group of screens. Unless noted, calls follow the shape of the dose curve; as a rule, active = well fitted curve in the direction sought with a large enough effect; inconclusive = small, poorly fitted or top-dose-only effect, or another doubt; inactive = no such curve, though single readings can be large; an effect the other way counts as inactive or inconclusive.

SMILES	NTMT1 inh	FH mod	DYRK1A inh-1	others
c1nc(N2CCC(N3CCCC3)CC2)c2cc(-c3ccc4c(c3)OCO4)ccc2n1	?	/	23.2µM	CLK4 inh-2=9.96;DYRK1A inh-2=.;CLK2 RBC=.;CLK3 inh=.;DYRK1B RBC=.;CLK1 RBC=15µM
CCOC(=O)c1ccc(-c2ccc3ncnc(NCc4ncc[nH]4)c3c2)o1	.	/	2.3µM
Cc1nc(CN(C)c2ncnc3ccc(-c4ccc5[nH]ncc5c4)cc23)cs1	/	/	/	Sfp PPTase inh=.;Sfp inh gel=.;Sfp inh SAR2=.;hGST ctr=?;HSD17B4 counter=22µM;ALDH1A1 counter=15µM
COc1cccc(C(=O)NCCNc2nc3cc(C)cc(C)c3cc2C#N)c1	.	.	/	NNMT counter=?
CN(CC1CCCCO1)c1ncnc2ccc(-c3ccc4c(c3)OCO4)cc12 (centres undefined)	/	/	/	CLK4 inh-1=0.073µM
Cc1c(-c2ccc3c(c2)OCO3)oc2ccc(C(O)C(C)O)cc12 (centres undefined)	.	.	/
FC(F)(F)c1cccc(N2CCN(C(=S)Nc3ccc4ccccc4n3)CC2)c1	/	/	/	Sfp PPTase inh=5.91µM;HM489 growth=?;Sfp PPTase gel=0.316µM;Sfp inh SAR2=10.2µM;HSD17B4 counter=.;ALDH1A1 counter=6.81µM
Cc1ccc(CN(C)c2nc(-c3ccccc3C(F)(F)F)nc3ccccc23)cc1	.	/	/
CCOC(=O)c1ccc(-c2ccc3ncnc(NCc4csc(C)n4)c3c2)o1	.	/	9.2µM
CCOC(=O)c1ccc(-c2ccc3ncnc(NCCc4cnc[nH]4)c3c2)o1	?	/	1.64µM
O=C(CCCc1ccc2cccnc2n1)NCc1cc(-c2ccc(F)c(C(F)(F)F)c2)no1	.	/	/
FC(F)(F)c1cccc(N2CCN(C(=S)Nc3nccc4ccccc34)CC2)c1	?	/	/	Sfp PPTase inh=1.87µM;HM489 growth=2.64µM;Sfp PPTase gel=7.94µM;Sfp inh gel=1.35µM;Sfp inh SAR2=1.45µM;hGST ctr=.;HSD17B4 counter=27.1µM;ALDH1A1 counter=17.1µM
Cc1sc(NC(=O)Cc2ccc3c(c2)OCO3)nc1-c1ccc2c(c1)CCN2C(=O)c1ccccc1C(F)(F)F	.	/	/
Cc1ccc(F)cc1S(=O)(=O)N[C@@H]1CCN(Cc2ccc(OC(C)C)cc2)C1	?	.	/	NNMT counter=.
CCOC(=O)c1ccoc1-c1ccc2ncnc(NCc3ccc(C)o3)c2c1	?	/	23µM
COc1cc(O)c(C(CC(=O)N2CCC(Cc3ccccc3)CC2)c2ccc3c(c2)OCO3)c(OC)c1 (centres undefined)	.	/	/
